Records with an inconclusive call do not appear. Calls of active or inactive are those of the source. How the source made its calls: active means hit-call score of the fitted dose curve at least 0.9, where 1 is the maximum; inconclusive means response in the unintended direction; inactive means score below 0.9.

This assay in a line: STM_H9_OrnCyssISnorm_ratio: Stemina devTOX quickPredict H9 human embryonic stem cell (hESC)-based Assay for Ornithine (ORN):Cystine (CYSS) Ratio (AID 2283714). As for the experimental part: STM_H9_secretome utilizes undifferentiated H9 cells to measure relative changes in two metabolites, ornithine (ORN) and cystine (CYSS) in the secretome, targeting a critical drop in the ORN/CYSS ratio as a biomarker for developmental toxicity.STM_H9_OrnCyssISnorm_ratio is one of 10 components calculated in the STM_H9_secretome assay. It is the ratio value of OrnISnorm_perc to CyssISnorm_perc.Data from the assay component STM_H9_OrnCyssISnorm_ratio was analyzed at the assay endpoint STM_H9_OrnCyssISnorm_ratio in the positive analysis fitting direction relative to DMSO as the negative control and baseline of activity. Using a type of binding reporter, gain or loss-of-signal activity can be used to understand relative metabolite change.
H9 hESCs maintained in a pluripotent state were exposed to test compound for 72h with chemical replenishment with media replacement every 24h. Cell-conditioned media from the final 24-h treatment period was collected for analysis of the targeted biomarker, and cell viability of the corresponding cell layer was assessed. The chemical library was tested in blinded fashion. Each test plate included 1uM Methotrexate (MTX; Selleck Chemicals, Houston, Texas) as a positive reference, 5 nM MTX as a negative reference, 0.1% DMSO as the neutral (vehicle) control, and sample-level media blanks.H9 cell-conditioned media from the final 24-h treatment period was collected for analysis of the targeted biomarker and cell viability was measured from the corresponding cell layer. Cell viability was measured using the CellTiter-Fluor assay (Promega, Madison, Wisconsin) based on proteolytic cleavage of a substrate to fluorescent signal proportional to the number of living cells. The cell viability Relative Fluorescence Unit (RFU) was background corrected and normalized to mean RFU of the neutral control (0.1% DMSO). The collected H9-cell-conditioned media samples were processed for targeted biomarker analysis as described (Palmer et al., 2013). Briefly, spent media samples were deproteinized (40% acetonitrile) and processed for UPLC-HRMS. Data acquisition was performed using 4 separate UPLC-HRMS systems, consisting of an Agilent 1290 Infinity LC system (Agilent Technologies) interfaced with an Agilent high-resolution mass spectrometer (models G6520A, G6520B, G6530A, and G6224A). A Waters Acquity UPLC BEH Amide column (2.1mm x 50mm, 1.7lm particle size; Waters, Milford, Massachusetts) maintained at 40C was applied for separation of metabolites using a 6.5min solvent gradient with 0.1% formic acid in water and 0.1% formic acid in acetonitrile (1.0ml/min flow rate). Data were acquired using MassHunter Acquisition software (version B 04.00, Agilent Technologies). The extracted ion chromatogram (EIC) areas for ORN, CYSS, and their respective spike-in C13-standards were determined using the Agilent MassHunter Quantitative Analysis software, version B.05.00 or newer (Agilent Technologies), and data were normalized as described in Palmer et al. (2017).
The AC50 is the midpoint of the concentration-response curve, whichever way the signal moves. On to `COc1cc2c(c(OC)c1OC)-c1ccc(OC)c(=O)cc1[C@@H](NC(C)=O)CC2`, for which the half-maximal activity concentration (AC50) was 0.0127 µM (active). Still for that read-out and setting: the same measure for `Nc1ccn([C@@H]2O[C@H](CO)[C@@H](O)[C@@H]2O)c(=O)n1`: 0.203 µM (active). `Cc1nc(-c2ccccn2)ncc1C(=O)Nn1cc(C)c2cc(F)ccc21`: the result was inactive. For the molecule `NC(=O)NN=Cc1ccc([N+](=O)[O-])o1`, the AC50 is 2.42 µM (active). Same read-out and setting: in the case of `CCCC(CCC)C(=O)O` it was 293 µM (active); in that of `O=C1CN(N=Cc2ccc([N+](=O)[O-])o2)C(=O)N1`, 6.21 µM (active); in that of `CCCCN1C(=O)[C@@H]([C@H](O)C2CCCCC2)NC(=O)C12CCN(Cc1ccc(Oc3ccc(C(=O)O)cc3)cc1)CC2`, 2.14 µM (active). As for `CCN(CC)C(=S)SSC(=S)N(CC)CC`, the AC50 is 0.325 µM (active). Take `O=S1(=O)CCCO1`: the AC50 was 78.2 µM (active). For `COS(C)(=O)=O`, the AC50 is 65.5 µM (active). With `OC(Cn1cncn1)(Cn1cncn1)c1ccc(F)cc1F`, the result was inactive. Regarding `Cc1ncc([C@@H](CCCCCCc2ccc3c(n2)NCCC3)CC(=O)O)cn1`, the AC50 is 0.0104 µM (active). As for `NC(=O)N1c2ccccc2C=Cc2ccccc21`, the AC50 was 4.18 µM (active). `CC(C)C(=O)Nc1ccc([N+](=O)[O-])c(C(F)(F)F)c1`: the AC50 was 50 µM (active). The same measure, in the same setting: in the case of `OCCNCCO` it was 14 µM (active).

The values are drawn from PubChem BioAssay (EPA / NIEHS).
